Bioassay records: PubChem, National Center for Advancing Translational Sciences (NCATS)
Lassa entry: inhibitors of Lassa virus binding or entry into cells. Lassa virus pseudotyped entry inhibition, cell-based qHTS. Potency, µM (highest dose often 49.2 µM), without a hit: at the top dose activity change, negative = inhibition, most hits filed as inhibitors. actives 4.1% (n = 18,000). AID 720533
MARV entry inh: inhibitors of Marburg virus binding or entry into cells; Marburg virus pseudotype entry/binding inhibition, cell-based; actives 6.5% (n = 18,000); Potency, µM (top dose mostly 49.2 µM), inactives show top-dose activity change, negative = inhibition, actives largely listed as inhibitors
The depositor's hits bear a star; ? = inconclusive; . = no result given; [ ] = remark or other dose. Sampled rows, rich in hits. Any-hit rate of the full collection: about 8%. Calls come from the whole dose curve; tested in HEK293 cells. % is set by controls: 0 for no effect and ±100 for the full control effect; potency is the fitted concentration of half-maximal effect.

SMILES	Lassa entry	MARV entry inh
CN(C)CCC(c1ccccc1)c1ccccn1 (stereo not given)	-12.3%	?
C[C@@H](C1=C(CCN(C)C)Cc2ccccc21)c1ccccn1	?	17.8µM*
COC(=O)N1CCN(C(=O)Cc2ccc(Cl)c(Cl)c2)C(CN2CCCC2)C1 (stereo not given)	0.3%	?
CCCCCCN1C[C@@H](n2cc(C3CC3)nn2)[C@H](O)C[C@H]1c1ccc(C)cc1	.	-33.3%
CCC(C)CN1C(=O)NC(CCc2ccccc2)C(C(C)=O)=C1C (stereo not given)	-9.6%[8.59 µM]	?
CCCC=CC1C(=O)[C@@H]2O[C@H]2C2(OCC(CC)(CC)CO2)C1CO (stereo not given in full)	0.0%[8.59 µM]	-11.4%[8.59 µM]
CC(=O)c1ccc2c(c1)N(CCCN1CCC(CCO)CC1)c1ccccc1S2	-29.8%[17.8 µM]	11.2µM*
CCN1CCC[C@H]1CNC(=O)c1c(O)c(Cl)cc(Cl)c1OC	-1.8%	14.0%
O[C@H]1C[C@H](c2ccc(Cl)cc2)N(Cc2cccs2)C[C@H]1n1cc(C2CC2)nn1	-5.0%	?
O=C1[C@@H]2CSCCS(=O)(=O)N2C(=O)N1c1cccc2ccccc12	32.6%	25.4%
COC1C(O)C(C)O[C@@H](OC2CC[C@@]3(C)C4CC[C@]5(C)C(C6=CC(=O)OC6)CC[C@@]5(O)C4CC[C@@H]3C2)C1O (stereo not given in full)	0.1µM*	0.0794µM*
COC(=O)C1=C(C)NC(C)=C(C(=O)OCCN(C)Cc2ccccc2)[C@H]1c1cccc([N+](=O)[O-])c1	-5.9%[17.8 µM]	?
O=C(C1CCCCC1)N1C[C@@H](n2cc(-c3ccc(F)cc3)nn2)[C@@H](O)C[C@@H]1c1ccccc1	.	-40.9%
CCN(CC)CCCC(C)Nc1cc(/C=C/c2ccccc2Cl)nc2cc(Cl)ccc12 (stereo not given)	?	15.8µM*
CN(C)CCCn1cc(C2=C(c3c[nH]c4ccccc34)C(=O)NC2=O)c2ccccc21	?	7.08µM*
O=C(c1n[nH]c2c1CCCC2)N1CCOc2ccc(C(O)C3CCCCC3)cc2C1 (stereo not given)	8.91µM*	11.2µM*
CS(=O)(=O)CCNCc1nc(-c2ccc3ncnc(Nc4ccc(OCc5cccc(C(F)(F)F)c5)cc4)c3c2)cs1	-17.6%	-16.2%
NC[C@@H]1O[C@H](c2ccccc2)Cc2c1ccc(O)c2O	-16.1%	?
C[C@H](NCc1ccccc1)c1ccccc1	1.4%	-1.3%
CC(=O)C1=C(C)N(Cc2ccco2)C(=O)NC1c1ccccc1 (stereo not given)	5.2%[8.59 µM]	-0.7%[8.59 µM]
CCCCCC1C(=O)O[C@H](C)[C@@H](NC(=O)c2cccc(NC=O)c2O)C(=O)OC(C)C1OC(=O)CC(C)C (stereo not given in full)	?	0.1µM*
C[C@@H]1N[S+](=O)([O-])c2cc(Cl)ccc2O[C@H]1c1ccccc1	6.6%	-3.0%
CCN(CC)CCOCCOC(=O)C(CC)(CC)c1ccccc1	?	22.4µM*
CC(=O)OC[C@H]1O[C@H](CCON=C[C@@H](C)[C@H](OCc2ccccc2)C(C)C)C=C[C@@H]1OC(C)=O	-11.2%[8.59 µM]	-2.4%[8.59 µM]
COC(=O)[C@@H]1CC[C@H](C)[C@@H](c2ccc(C)cc2)N1C(=O)c1ccc(C=NO[C@H](C)CN2CCCc3nc(C)c(C)cc32)cc1	7.2%[8.59 µM]	?
SMILES	Lassa entry	MARV entry inh
N=C1N=C(N)c2cc3ccccc3cc21	35.5µM*	20µM*
CC(CCN1CCCCc2nc(C)c(C)cc21)=NO[C@H](C)c1cn([C@H](CO)Cc2ccccc2)nn1	9.3%[8.59 µM]	?
c1cc(-c2cnn3cc(-c4ccc(OCCN5CCCCC5)cc4)cnc23)ccn1	40.6%	12.6µM*
CC(C)c1ccc(Cn2ccc3c4c(N)nc(NC5CC5)nc4ccc32)cc1	12.6µM*	3.98µM*
COC(=O)CC=C[C@@H](C)[C@H](OC)c1cc(OC)ccc1Br	-2.5%[8.59 µM]	3.5%[8.59 µM]
CSC[C@H]1CN(c2ccccc2)C(=O)[C@H]1CC(=O)Nc1ccc(Br)cc1	12.9%	-11.2%
C[C@@H]1CC[C@H]2C(=O)N(Cc3ccc(Cl)cc3)C[C@@H](O)CN2[C@@H]1c1ccc(Br)cc1	-1.6%[8.59 µM]	-14.8%[8.59 µM]
Cc1cccc(CN2CCN([C@H]3C[S+](=O)([O-])N[C@H]3COCc3ccccc3)CC2)c1	45.5%	?
C#CCN1C(=O)[C@]2(OCCC=C[C@@H]2C)c2cc(OC)ccc21	5.0%[8.59 µM]	9.1%[8.59 µM]
CCN1C(=O)NC(c2cccc(C(F)(F)F)c2)C(C(=O)OC)=C1C (stereo not given)	-4.0%[8.59 µM]	22.7%[8.59 µM]
COC(=O)C1=C[C@@]2(c3ccc(OC)cc3[C@@H](OC)[C@@H]2C)[C@@H]2C=C[C@@H]1C2	18.1%[8.59 µM]	49.7%[8.59 µM]
COc1ccc2ncn(-c3cc(OC(C)c4ccccc4Cl)c(C(N)=O)s3)c2c1 (stereo not given)	?	0.315µM*
COC(=O)C1=C(C(=O)OC)[C@@H]2Nc3ccccc3[C@@]23C[C@@H](C(=O)OC)N(C(=O)NCCBr)C3=N1	-10.6%[8.59 µM]	77.7%[8.59 µM]
Cc1cc2c(c(=O)o1)[C@H]1O[C@](c3ccsc3)(Cc3c1ccc1ccccc31)O2	13.2%[8.59 µM]	?
CC(C)c1c(O)ccc2c1CCC1[C@@](C)(CO)CCC[C@@]21C (stereo not given in full)	?	-8.4%
CC(CC(c1ccccc1)c1ccccc1)NC(C)(C)C (stereo not given)	?	12.6µM*
COC1=C[C@H](C(=O)NC2CCN(Cc3ccccc3)CC2)[C@@]2(C)Cc3ccccc3[C@@H]2CC1=O	28.0%[8.59 µM]	-18.2%[8.59 µM]
C=CCc1ccc(OC)cc1	6.31µM*	6.31µM*
O=c1c2ccccc2oc2cc(O)c(C3COCC(CO)C(O)C(O)C3O)c(O)c12 (stereo not given)	-7.1%	14.1µM*
CCOC(=O)C(CCc1ccccc1)NC(C)C(=O)N1CCCC1C(=O)O (stereo not given)	3.5%	5.7%
CCCCCC(=O)N1C[C@@H](O)[C@H](n2cc(C3CC3)nn2)C[C@H]1c1ccc(Cl)cc1	13.5%	?
C=CCN=C1NC(c2cccc(F)c2)C(C(=O)OC)=C(C)N1Cc1ccccc1 (stereo not given)	-15.4%[8.59 µM]	?
COc1ccc(C(=O)CC(=O)c2c(O)cc(OC)cc2OC)cc1	-12.5%[8.59 µM]	18.3%[8.59 µM]
COC(=O)C1=C(C)N(Cc2ccccc2)C(=NCCc2cccnc2)NC1c1ccc(Br)cc1 (stereo not given)	-4.1%[8.59 µM]	4.2%[8.59 µM]
COC(=O)C1=C(C)NC(C)=C(C(=O)O[C@H]2CCN(Cc3ccccc3)C2)[C@H]1c1cccc([N+](=O)[O-])c1	?	22.4µM*
COc1cc([C@@H]2c3cc4c(cc3[C@@H](OC3OC5COC(C)OC5C(O)C3O)[C@H]3COC(=O)[C@H]23)OCO4)cc(OC)c1O (stereo not given in full)	7.94µM*	?
CC[C@@H]1OC(=O)[C@H](C)[C@H](O[C@@H]2C[C@](C)(OC)[C@H](O)[C@H](C)O2)[C@H](C)[C@H](O[C@@H]2O[C@@H](C)C[C@@H](N(C)C)[C@@H]2O)[C@](C)(O)C[C@H](C)C(=O)[C@H](C)[C@H](O)[C@]1(C)O	22.0%[17.8 µM]	0.8%[17.8 µM]
O=S1(=O)CCSCCN1Cc1cccc(Cl)c1	.	17.9%
